Here are results for 13 compounds from PubChem BioAssay (NCATS).

For experiment [1], the target named is Lysosomal acid glucosylceramidase (Homo sapiens) (UniProt P04062). Kind of experiment: Glucocerebrosidase-p2 (AID 348; in the data active means potency below about 10 µM; further: potency means the concentration at half of the fitted maximal effect). The note with it: purified GBA, blue fluorogenic substrate, 40 min. The method in brief:
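Compounds titrated from 0.6 nM upwards against 0.2 nM enzyme in pH 5.9 citric acid/KH2PO4, taurocholate, tween-20; blue fluorogenic substrate 80 uM, 40 min room temperature, stopped and read Ex 365/Em 440 for AC50.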

The nature of experiment [2]: AP1 Signaling Pathway (AID 357; active means well fitted curve in either direction with a large enough effect, not every such curve was filed as active; further: on the % scale 0 is the no-effect control and ±100 the full control effect). The following applies: ME-180 AP-1-bla reporter, EGF-induced, beta-lactamase ratio, 5 h; at 7.69 µM (top of the series) unless noted. In short, it runs like this: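 First, ME-180 AP-1-bla cells were cultured overnight at 37 °C in low-serum Opti-MEM. Next, titrated compounds with EC50 EGF were incubated 5 hours. Finally, CCF4 was added for 2.5 hours and the 460/530 nm ratio recorded.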

Experiment [3] is described as follows: NFAT Signaling Pathway (AID 444; active means well fitted curve in either direction with a large enough effect, not every such curve was filed as active;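 further: carbachol stimulus at about its EC50 of 1 µM final; on the % scale 0 is the no-effect control and ±100 the full control effect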). The note with it: Jurkat NFAT-bla M1, carbachol, beta-lactamase ratio, 5 h; at 7.69 µM (top of the series) unless noted. The method in brief:
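Read-out: CCF4 FRET ratio (460 nm/530 nm) after 1 h RT dye loading, used for %activity and AC50 from titration series. Cells: Jurkat NFAT-β-lactamase/M1 line, treated with compound plus 1 uM carbachol for 5 h, 37 °C.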

Experiment [4] is described as follows: Stat Signaling Pathway (AID 446; active means well fitted curve in either direction with a large enough effect, not every such curve was filed as active;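 further: ME-180 cervical cancer cells given 40 pM IL-6 alongside compound; SIE-controlled beta-lactamase reporter measured as 460/530 nm FRET emission ratio; on the % scale 0 is the no-effect control and ±100 the full control effect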). The note with it: ME-180 (cervical carcinoma) SIE beta-lactamase reporter, IL-6 stimulated, 5 h; series mostly up to 7.69 µM. The method in brief:
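ME-180 SIE-bla cells; overnight plating; cpd + IL-6 40 pM, 5 h, 37 C; LiveBLAzer 2.5 h RT; 460/530 nm emission ratio. Normalized to 300 pM IL-6 and 125 nM JAK inhibitor controls.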

For experiment [5], the target named is Glucocorticoid receptor (Homo sapiens) (UniProt P04150). The experiment is described as follows: GR-GFP Redistribution (AID 450;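 active means compounds whose dose series gives a full or clear partial fitted curve of increased nuclear translocation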; further: potency means the concentration at half of the fitted maximal effect). The note with it: U2OS GR-GFP nuclear translocation, laser cytometry, 2 h.
Experiment [6] has the same target. The experiment is described as follows: GR-EFC Redistribution (AID 451; calls by dose curve; further: potency means the concentration at half of the fitted maximal effect). The note with it: CHO-K1 GR-EFC translocation, beta-gal luminescence, 2 h. The method in brief:
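Translocation of GR-ED fusion to nuclear EA restores b-gal, read by luminescence after 1 h room-temperature detection. Engineered CHO-K1 biosensor cells, 1,000/well, exposed 2 h at 37 C to titrations up to 46 uM final.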

Experiment [7] concerns the target Mitogen-activated protein kinase 10 (Mus musculus) (UniProt Q61831). Kind of experiment: JNK3 AlphaScreen Assay (AID 530; active means well fitted curve in either direction with a large enough effect, not every such curve was filed as active;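 further: kinase came from lysate of stimulated human HepG2 cells; signal reports phosphorylation of biotinylated GST-cJun 1-79 at Ser73 with 10 µM ATP; on the % scale 0 is the no-effect control and ±100 the full control effect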). The following applies: JNK3 lysate, c-Jun phosphorylation; series mostly up to 57.1 µM. The method in brief:
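Room-temperature AlphaScreen kinase assay; pre-activated HepG2 lysate as JNK3 source, biotin-GST-cJun(1-79) substrate, 10 uM ATP, compound 15 min preincubation.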
On the technique in general: Bead proximity is the source of the signal in Alpha formats.

Experiment [8] concerns the target 3',5'-cyclic-AMP phosphodiesterase 4B (Homo sapiens) (UniProt Q07343). The experiment is described as follows: qHTS Assay for Inhibitors of PDE-IV (AID 607; active means well fitted activation curve with a large enough effect in the main read-out, with a control signal flat, not every such curve was filed as active; further: % of control where 0% means no effect). The following applies: HEK293 ACTOne CNG channel cells, membrane potential fluorescence; series mostly up to 22.9 µM. The method in brief: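 ACTOne HEK293 cells carry a modified cAMP-gated CNG channel and express endogenous PDE4; plated 1000 cells/well, compounds up to 22.9 uM final. Membrane-potential dye fluorescence (ex 535/em 590) was read; parental cells received 10 uM forskolin + 100 uM RO 20-1724.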
Background: Quantitative high-throughput screening tests each substance at several concentrations.

The target of experiment [9] is Cytochrome P450 2C9 (Homo sapiens) (UniProt P11712). The experiment is described as follows: qHTS Assay for Inhibitors and Substrates of Cytochrome P450 2C9 (AID 883). Further: potency means the concentration at half of the fitted maximal effect; nearly all actives have a fitted effect of over 60% in size. The following applies: recombinant CYP2C9, luciferin-H luminescence, 60 min; series mostly up to 57.1 µM. In short, it runs like this: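 Inhibition of CYP2C9 is scored as loss of luminescence, with 57uM sulphaphenazole defining 100% inhibition. Substrate Luciferin-H is used at 100uM, equal to its KM; enzyme at 10nM in 25mM KPO4, 60 min at 37C with NADPH regeneration.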

The target of experiment [10] is Cytochrome P450 3A4 (Homo sapiens) (UniProt P08684). The experiment is described as follows: qHTS Assay for Inhibitors and Substrates of Cytochrome P450 3A4 (AID 884). Further: potency means the concentration at half of the fitted maximal effect; nearly all actives have a fitted effect of over 50% in size. The note with it: recombinant CYP3A4, Luciferin-PPXE luminescence; series mostly up to 57.1 µM. The method in brief:
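20 nM human CYP3A4 with 25 uM Luciferin-PPXE (at KM) in 200 mM KPO4, preincubated 10 min with compound; NADPH regeneration started a 60 min RT reaction. Luciferin detected by luminescence, normalized to 57 uM ketoconazole as full inhibition.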

The target is the same in experiment [11]. The experiment is described as follows: qHTS Assay for Activators of Cytochrome P450 3A4 (AID 885). Further: nearly all actives have a fitted effect of over 65% in size. The following applies: recombinant CYP3A4, Luciferin-PPXE luminescence, 60 min; series mostly up to 57.1 µM. In short, it runs like this: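 20nM CYP3A4 + 25uM Luciferin-PPXE (=KM), 200mM KPO4; cpd 10 min RT; NADPH regen, 60 min RT; stop w/ detection buffer, 20 min; luminescence. Normalized to 57 uM ketoconazole.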

The target of experiment [12] is Cytochrome P450 2D6 (Homo sapiens) (UniProt P10635). The experiment is described as follows: qHTS Assay for Inhibitors and Substrates of Cytochrome P450 2D6 (AID 891). Further: potency means the concentration at half of the fitted maximal effect; nearly all actives have a fitted effect of over 60% in size. The note with it: recombinant CYP2D6, luciferin-ME EGE luminescence; series mostly up to 57.1 µM. The method in brief:
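Human CYP2D6 (5 nM) with 30 uM Luciferin-ME EGE (at Km) in 100 mM KPO4, compound preincubated 10 min, then NADPH regeneration system for 60 min at room temperature. Luciferin read by luminescence; normalized to 1.43 uM quinidine.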

Experiment [13] addresses Cytochrome P450 2C19 (Homo sapiens) (UniProt P33261). The experiment is described as follows: qHTS Assay for Inhibitors and Substrates of Cytochrome P450 2C19 (AID 899). Further: potency means the concentration at half of the fitted maximal effect; nearly all actives have a fitted effect of over 60% in size. The note with it: recombinant CYP2C19, luciferin-H EGE luminescence; series mostly up to 57.1 µM. In short, it runs like this:
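5nM enzyme + 10uM Luciferin-H EGE (=KM), 50mM KPO4; cpd pin-transferred, 10 min 37C; NADPH regen, 60 min 37C; stopped w/ luciferin detection reagent, 20 min; luminescence. Normalized to 57uM ketoconazole (AC100).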

The target of experiment [14] is Ubiquitin carboxyl-terminal hydrolase 1 (Homo sapiens) (UniProt O94782). Kind of experiment: Inhibitors of USP1/UAF1: Pilot qHTS (AID 504865).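 Further: rhodamine fluorescence freed from ubiquitin-rhodamine substrate followed over time; top concentration of the series differs between compounds; on the % scale 0 is the no-effect control and ±100 the full control effect; nearly all actives have a fitted effect of over 35% in size.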 The following applies: purified USP1/UAF1, Ub-rhodamine cleavage fluorescence; series mostly up to 54.9 µM. In short, it runs like this:
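USP1/UAF1 complex at 1 nM preincubated 15 min at room temperature with compound, then Ub-Rho substrate added at 150 nM final. Fluorescence (480/540 nm) read kinetically in 50 mM HEPES pH 7.8, 0.5 mM EDTA, 1 mM TCEP, 0.1 mg/ml BSA, 0.01% Tween-20.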

For experiment [15], the target named is Rap guanine nucleotide exchange factor 4 (Homo sapiens) (UniProt Q8WZA2). Kind of experiment: Confirmatory qHTS for antagonist of cAMP-regulated guanine nucleotide exchange factor 4 (EPAC2) (AID 1645885). Further: on the % scale 0 is the no-effect control and ±100 the full control effect; nearly all actives have a fitted effect of over 25% in size. The following applies: EPAC2 Rap1B-BODIPY-GDP exchange fluorescence, biochemical; series mostly up to 12.7 µM.
Experiment [16] has as its target Rap guanine nucleotide exchange factor 3 (Homo sapiens) (UniProt O95398). The experiment is described as follows: Counterscreen qHTS for agonist of cAMP-regulated guanine nucleotide exchange factor 3 (EPAC1) (AID 1645889). Further: nearly all actives have a fitted effect of over 40% in size. Further: potency means the concentration at half of the fitted maximal effect. On activation: % of control where 0% means no effect. The following applies: EPAC1 Rap1B-BODIPY-GDP exchange, fluorescence; series mostly up to 154 µM. The method in brief: (§1)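 Rap1B-BODIPY-GDP 250 nM + GDP 50 uM; cpds 7-pt, final 9.74 nM–152 uM (activator mode) or from 7.32 nM upwards (inhibitor mode); RT; FI 480/540 nm at 5 and 30 min, then ± cAMP, reread.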
Background: Counterscreens check selectivity or assay interference.

The target is the same in experiment [17]. The experiment is described as follows: Confirmatory qHTS for antagonist of cAMP-regulated guanine nucleotide exchange factor 3 (EPAC1) (AID 1645880). Further: nearly all actives have a fitted effect of over 55% in size. Further: potency means the concentration at half of the fitted maximal effect.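 On activity, negative = inhibition: plate controls were DMSO only for no effect and full effect of the ATA control for full effect.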 The note with it: EPAC1 Rap1B-BODIPY-GDP exchange, fluorescence; activity, negative = inhibition: at 115 µM (top of the series). The method in brief:
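Nucleotide exchange uses 100 nM EPAC1, 250 nM RAP1B-BODIPY-GDP and 50 uM GDP, with compounds in a concentration-titration series. After 5 min at room temperature, fluorescence (480 nm ex/540 nm em) is read every 5 min for 30 min. Data are normalized to control ATA and DMSO.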

Experiment [18] has the same target. Kind of experiment: Confirmatory qHTS for agonist of cAMP-regulated guanine nucleotide exchange factor 3 (EPAC1) (AID 1645881). Further: nearly all actives have a fitted effect of over 75% in size. Further: potency means the concentration at half of the fitted maximal effect.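 On activation: EPAC1 catalysed release of BODIPY-GDP from Rap1B seen as fluorescence loss.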 The note with it: EPAC1 Rap1B BODIPY-GDP exchange fluorescence; series mostly up to 154 µM.
The target is the same in experiment [19]. The experiment is described as follows: Counterscreen qHTS for antagonist of cAMP-regulated guanine nucleotide exchange factor 3 (EPAC1) (AID 1645888).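 Further: fluorescence loss as bound BODIPY-GDP is released from Rap1B; % of control where 0% means no effect.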 The following applies: Rap1B-BODIPY-GDP nucleotide exchange, fluorescence; series mostly up to 154 µM. The method in brief: as §1

SMILES strings stand for the structures. Values without a mark were called inactive. Records with an inconclusive call do not appear. Calls of active or inactive are those of the source. Unless noted, the call rests on the fitted dose curve; in most records, active means well fitted curve in the direction sought with a large enough effect; inconclusive means small, poorly fitted or top-dose-only effect, or another doubt; inactive means no such curve, though single readings can be large; an effect the other way counts as inactive or inconclusive. Some results are limits rather than exact numbers.

Rap guanine nucleotide exchange factor 3 (Homo sapiens), sequence (O95398 whole entry, looked up): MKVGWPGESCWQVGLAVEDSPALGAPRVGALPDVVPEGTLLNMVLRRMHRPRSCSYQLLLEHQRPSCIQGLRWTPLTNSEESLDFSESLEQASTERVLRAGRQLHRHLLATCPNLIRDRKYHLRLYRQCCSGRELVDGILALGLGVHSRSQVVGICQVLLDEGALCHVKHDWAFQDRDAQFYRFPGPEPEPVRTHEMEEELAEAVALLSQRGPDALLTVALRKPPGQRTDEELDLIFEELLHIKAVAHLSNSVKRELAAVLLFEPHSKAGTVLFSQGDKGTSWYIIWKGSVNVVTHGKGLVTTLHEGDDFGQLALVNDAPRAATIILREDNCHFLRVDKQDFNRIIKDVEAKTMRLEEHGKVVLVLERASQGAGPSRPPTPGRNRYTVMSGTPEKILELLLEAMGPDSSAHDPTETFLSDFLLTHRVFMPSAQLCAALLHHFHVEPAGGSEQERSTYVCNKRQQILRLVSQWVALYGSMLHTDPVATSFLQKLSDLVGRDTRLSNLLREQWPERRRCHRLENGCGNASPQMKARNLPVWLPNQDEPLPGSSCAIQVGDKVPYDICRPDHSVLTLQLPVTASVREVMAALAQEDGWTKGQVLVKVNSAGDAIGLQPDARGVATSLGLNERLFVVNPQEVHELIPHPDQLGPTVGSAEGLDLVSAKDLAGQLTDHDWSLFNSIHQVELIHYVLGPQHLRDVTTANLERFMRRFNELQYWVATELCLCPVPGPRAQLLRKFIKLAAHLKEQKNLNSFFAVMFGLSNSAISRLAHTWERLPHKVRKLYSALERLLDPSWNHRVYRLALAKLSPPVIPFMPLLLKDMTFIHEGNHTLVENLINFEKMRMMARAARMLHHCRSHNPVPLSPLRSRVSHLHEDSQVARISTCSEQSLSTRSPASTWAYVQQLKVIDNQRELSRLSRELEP
Rap guanine nucleotide exchange factor 4 (Homo sapiens), sequence (Q8WZA2 whole entry, looked up): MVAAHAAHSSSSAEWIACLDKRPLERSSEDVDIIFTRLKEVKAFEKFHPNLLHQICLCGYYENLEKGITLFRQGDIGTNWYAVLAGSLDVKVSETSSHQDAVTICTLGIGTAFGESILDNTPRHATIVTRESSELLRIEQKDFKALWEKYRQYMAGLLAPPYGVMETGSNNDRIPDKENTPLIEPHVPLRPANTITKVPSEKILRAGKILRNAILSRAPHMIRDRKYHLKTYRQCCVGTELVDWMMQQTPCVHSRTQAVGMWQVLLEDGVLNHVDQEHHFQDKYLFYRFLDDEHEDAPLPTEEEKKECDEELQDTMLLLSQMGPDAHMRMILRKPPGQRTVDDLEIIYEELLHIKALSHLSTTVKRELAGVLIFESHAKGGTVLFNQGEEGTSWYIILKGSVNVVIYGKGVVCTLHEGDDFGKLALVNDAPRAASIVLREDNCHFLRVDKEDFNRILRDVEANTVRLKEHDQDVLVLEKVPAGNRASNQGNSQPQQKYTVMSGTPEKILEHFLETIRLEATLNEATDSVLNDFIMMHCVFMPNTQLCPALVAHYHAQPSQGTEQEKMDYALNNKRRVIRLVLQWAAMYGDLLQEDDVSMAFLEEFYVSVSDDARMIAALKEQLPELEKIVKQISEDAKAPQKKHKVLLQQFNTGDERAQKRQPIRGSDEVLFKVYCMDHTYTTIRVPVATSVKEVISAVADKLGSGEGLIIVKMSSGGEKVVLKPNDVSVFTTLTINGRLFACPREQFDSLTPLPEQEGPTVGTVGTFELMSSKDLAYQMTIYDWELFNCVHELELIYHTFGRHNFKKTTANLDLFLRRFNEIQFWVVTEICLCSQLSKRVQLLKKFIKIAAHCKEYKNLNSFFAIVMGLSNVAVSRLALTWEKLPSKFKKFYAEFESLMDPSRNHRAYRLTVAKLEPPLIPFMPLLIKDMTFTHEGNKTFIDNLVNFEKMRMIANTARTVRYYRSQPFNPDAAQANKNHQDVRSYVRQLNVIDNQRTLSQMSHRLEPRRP
Glucocorticoid receptor (Homo sapiens), sequence (P04150 whole entry, looked up): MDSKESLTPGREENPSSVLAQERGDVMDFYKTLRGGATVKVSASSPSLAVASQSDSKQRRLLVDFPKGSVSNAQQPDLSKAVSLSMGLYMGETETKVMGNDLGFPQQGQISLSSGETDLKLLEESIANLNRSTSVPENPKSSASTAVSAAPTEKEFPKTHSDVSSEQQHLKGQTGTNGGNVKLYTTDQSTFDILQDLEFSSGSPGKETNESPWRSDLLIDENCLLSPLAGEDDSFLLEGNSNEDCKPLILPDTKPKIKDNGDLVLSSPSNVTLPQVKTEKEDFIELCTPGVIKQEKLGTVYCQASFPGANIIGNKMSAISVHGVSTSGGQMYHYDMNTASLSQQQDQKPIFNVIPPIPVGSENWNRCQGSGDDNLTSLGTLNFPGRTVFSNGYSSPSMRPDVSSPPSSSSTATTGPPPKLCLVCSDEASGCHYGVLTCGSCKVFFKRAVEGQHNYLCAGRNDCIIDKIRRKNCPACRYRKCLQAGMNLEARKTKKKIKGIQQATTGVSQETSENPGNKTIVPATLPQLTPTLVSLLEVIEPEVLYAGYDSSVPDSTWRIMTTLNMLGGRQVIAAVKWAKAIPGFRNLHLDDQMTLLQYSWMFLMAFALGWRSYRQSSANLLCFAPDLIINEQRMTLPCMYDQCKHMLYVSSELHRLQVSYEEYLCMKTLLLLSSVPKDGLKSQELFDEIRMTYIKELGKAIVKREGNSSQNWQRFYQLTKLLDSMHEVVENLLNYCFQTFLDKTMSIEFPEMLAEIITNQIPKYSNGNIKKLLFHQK
Cytochrome P450 3A4 (Homo sapiens), sequence (P08684 whole entry, looked up): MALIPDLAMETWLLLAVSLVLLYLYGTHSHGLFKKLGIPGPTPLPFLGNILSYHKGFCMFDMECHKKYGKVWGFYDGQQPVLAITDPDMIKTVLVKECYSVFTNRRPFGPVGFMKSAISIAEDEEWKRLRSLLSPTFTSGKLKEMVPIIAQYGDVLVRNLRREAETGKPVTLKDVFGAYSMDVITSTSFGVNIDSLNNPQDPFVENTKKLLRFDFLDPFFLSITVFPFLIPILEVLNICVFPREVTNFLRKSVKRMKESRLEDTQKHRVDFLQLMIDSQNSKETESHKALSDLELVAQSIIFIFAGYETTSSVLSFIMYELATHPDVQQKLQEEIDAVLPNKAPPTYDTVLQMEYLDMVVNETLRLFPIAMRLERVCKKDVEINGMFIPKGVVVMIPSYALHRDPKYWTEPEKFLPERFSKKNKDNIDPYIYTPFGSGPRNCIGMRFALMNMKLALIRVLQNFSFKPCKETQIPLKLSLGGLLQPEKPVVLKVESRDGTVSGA
Cytochrome P450 2C19 (Homo sapiens), sequence (P33261 whole entry, looked up): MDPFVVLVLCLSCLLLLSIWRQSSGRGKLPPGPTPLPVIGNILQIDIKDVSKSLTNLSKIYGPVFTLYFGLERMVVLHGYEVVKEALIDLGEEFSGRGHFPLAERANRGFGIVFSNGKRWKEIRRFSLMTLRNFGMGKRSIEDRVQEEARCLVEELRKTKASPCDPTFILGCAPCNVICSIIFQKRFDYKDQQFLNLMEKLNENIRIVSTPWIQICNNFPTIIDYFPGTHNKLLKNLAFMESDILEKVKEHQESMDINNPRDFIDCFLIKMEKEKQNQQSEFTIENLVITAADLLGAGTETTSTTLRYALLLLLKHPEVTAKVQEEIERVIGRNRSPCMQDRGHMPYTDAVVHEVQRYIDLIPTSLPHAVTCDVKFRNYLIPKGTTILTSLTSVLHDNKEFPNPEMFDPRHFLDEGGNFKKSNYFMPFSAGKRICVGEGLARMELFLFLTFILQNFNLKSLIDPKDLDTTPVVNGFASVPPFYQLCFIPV
Ubiquitin carboxyl-terminal hydrolase 1 (Homo sapiens), sequence (O94782 whole entry, looked up): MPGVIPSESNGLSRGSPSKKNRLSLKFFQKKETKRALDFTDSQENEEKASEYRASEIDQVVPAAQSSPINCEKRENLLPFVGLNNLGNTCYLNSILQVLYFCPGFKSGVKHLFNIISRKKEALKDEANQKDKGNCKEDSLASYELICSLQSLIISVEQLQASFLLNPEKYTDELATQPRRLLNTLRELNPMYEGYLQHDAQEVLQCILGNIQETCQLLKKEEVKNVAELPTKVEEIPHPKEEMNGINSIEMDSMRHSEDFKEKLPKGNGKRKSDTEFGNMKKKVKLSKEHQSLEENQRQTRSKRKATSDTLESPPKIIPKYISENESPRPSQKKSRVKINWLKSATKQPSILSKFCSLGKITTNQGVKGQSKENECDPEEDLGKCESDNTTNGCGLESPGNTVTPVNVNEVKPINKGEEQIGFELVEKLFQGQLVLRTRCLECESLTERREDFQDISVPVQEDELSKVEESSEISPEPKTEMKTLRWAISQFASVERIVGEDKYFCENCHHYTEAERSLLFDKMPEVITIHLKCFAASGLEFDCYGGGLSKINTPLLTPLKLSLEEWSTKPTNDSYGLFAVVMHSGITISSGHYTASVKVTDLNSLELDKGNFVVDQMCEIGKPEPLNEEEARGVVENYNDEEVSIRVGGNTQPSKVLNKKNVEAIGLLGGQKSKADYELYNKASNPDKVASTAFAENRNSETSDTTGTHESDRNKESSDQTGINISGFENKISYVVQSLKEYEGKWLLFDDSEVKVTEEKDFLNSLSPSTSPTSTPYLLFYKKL
Cytochrome P450 2D6 (Homo sapiens), sequence (P10635 whole entry, looked up): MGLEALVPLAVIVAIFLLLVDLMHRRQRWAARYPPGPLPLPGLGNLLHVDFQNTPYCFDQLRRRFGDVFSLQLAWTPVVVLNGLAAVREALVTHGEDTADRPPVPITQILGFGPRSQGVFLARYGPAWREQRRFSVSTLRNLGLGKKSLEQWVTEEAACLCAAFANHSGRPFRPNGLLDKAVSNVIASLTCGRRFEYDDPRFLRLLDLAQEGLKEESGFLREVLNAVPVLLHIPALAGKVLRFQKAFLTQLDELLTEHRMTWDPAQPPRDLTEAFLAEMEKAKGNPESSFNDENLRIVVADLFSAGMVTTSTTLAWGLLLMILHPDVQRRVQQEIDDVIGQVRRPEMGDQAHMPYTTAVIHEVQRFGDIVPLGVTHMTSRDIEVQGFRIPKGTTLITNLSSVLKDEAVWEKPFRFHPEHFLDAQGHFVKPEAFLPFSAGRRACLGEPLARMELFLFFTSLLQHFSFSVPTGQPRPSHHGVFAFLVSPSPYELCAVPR

For the compound `COc1ccc2[nH]cc(CCNc3ncncc3-c3ccccc3Cl)c2c1`, the Potency was above 11.4 µM in [1]; above 46 µM in [5]; above 46 µM in experiment [6]; 0.199 µM (active) in experiment [9]; 0.398 µM (active) in [10]; 0.631 µM (active) in experiment [12]. Moreover, the Potency in [13] is 0.0631 µM (active). For the same compound, the activity change, negative = inhibition was -12.3% in experiment [2] and -11.6% in [3]. The compound was called inactive in [4] and in experiment [11]. Also, the Potency result in experiment [7], in experiment [8], in [14] and in [15] was “inactive” throughout.

For the compound `COc1ccccc1NC(=O)Cc1ccc(-c2ccccc2)cc1`, the Potency entry in [15] and in experiment [16] was “inactive” throughout.

With `COc1ccc(NS(=O)(=O)c2ccc(S(=O)(=O)N3CCCC3)cc2)cc1`, the Potency result in [17] and in [18] was “inactive” in each case. Also, the activity change, negative = inhibition in [19] was -8.86% [at 30.8 µM]. In addition, the activation in experiment [16] was 24.5% [at 30.8 µM].

As to `COC(=O)c1cn(C(=O)c2ccc(C)cc2C)c2ccccc12`, the Potency entry in experiment [17], in [18], in experiment [19] and in experiment [16] was “inactive” each time.

On to `Cc1cc2nc3c(=O)n(C)c(=O)n(C)c3nc2cc1N=CN(C)C`, for which, in experiment [17], the Potency result was “inactive”. The results for the Potency in experiment [18] and in experiment [16] were 50.1 µM (active) and 44.7 µM (active), respectively.

For `CCOC(=O)C1Oc2ccccc2C(c2ccc(C)cc2)=C1C(=O)OC` (configuration not stated), the Potency entry in experiment [17], in experiment [18] and in experiment [16] was “inactive” throughout.

Take `COc1ccccc1C1CC(=O)Oc2cc(C)c(Cl)c(C)c21` (configuration not stated): the Potency entry in [17] and in experiment [18] was “inactive” in each case. Also, the activity change, negative = inhibition in experiment [19] was 3.69% [at 30.8 µM]. Further, in [16], the activation is 15.1% [at 30.8 µM].

Regarding `C=CCSc1nc2ccccc2c(=O)n1Cc1ccccc1`, the Potency entry in experiment [17] and in [18] was “inactive” throughout. Moreover, the activity change, negative = inhibition in experiment [19] is 17.3% [at 30.8 µM]. Besides, the activation in experiment [16] is 7.4% [at 30.8 µM].

On to `COC(=O)c1ccc2nc(-c3ccc(Cl)cc3)c(CC3CCCCC3)n2c1`, for which the Potency result in experiment [17], in experiment [18], in experiment [19] and in experiment [16] was “inactive” in each case.

Regarding `C=CCOc1ccc(/C=N/NC(C)=O)cc1OCC`, the Potency entry in [17], in experiment [18], in [19] and in experiment [16] was “inactive” throughout.

For the compound `COc1cc(C)c(S(=O)(=O)N2CCCC2)cc1C(C)C`, the Potency entry in [17] and in [18] was “inactive” each time. Besides, in [16], the activation was 14.6% [at 30.8 µM].

Take `Cc1ccc(S(=O)(=O)N2[C@@H](c3ccc(C(C)(C)C)cc3)C(C(=O)O)=CC[C@H]2c2cccc(Cl)c2)cc1`: the Potency in [17] was 47.8 µM (active). The Potency result in [18] and in experiment [16] was “inactive” each time.

`C=C1SC(Nc2c(C)cc(C)cc2C)=NC12CCCCC2`: the Potency entry in experiment [17], in experiment [18], in [19] and in experiment [16] was “inactive” each time.
